High-throughput results deposited in PubChem BioAssay by several laboratories.
PfHsp90 set2 = growth inhibition of yeast expressing Plasmodium Hsp90 | inhibition, % at 9.4 µM | S. cerevisiae expressing PfHsp90, BacTiter-Glo ATP, 48 h; yeast lacking PDR1 and PDR3 efflux regulators | 310,000 compounds, 0.32% hits | AID 504621;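 active means every replicate shows inhibition above about 80%, whatever the replicate mean, limit read from the data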;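 further: 0% = DMSO neutral controls and 100% = 20 µM radicicol positive controls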
SKKanGAS inh = inhibitors of SKKanGAS S. pyogenes growth in kanamycin (SK-promoter or general growth effect) | AID 1662 | BacTiter-Glo, 6 h | 300,000 compounds, 1.3% hits | inhibition, % at 7.5 µM;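 active means mean replicate score, as percent of positive control median, at least 50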;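 further: strain carries kanamycin resistance gene driven by streptokinase promoter and grows in 40 µg/ml kanamycin; loss of luminescence reflects streptokinase promoter inhibition or plain growth inhibition; 0% = median of DMSO wells and 100% = positive control at its reference dose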
ATG4B inh = inhibitors of human ATG4B cysteine protease | Q9Y4P1 | ATG4B cleavage of LC3-PLA2, NBD-HPC fluorescence, 1 h | inhibition, % at 8.33 µM | 340,000 compounds, 0.51% hits; in the data active means inhibition above about 40%
Target sequence (Q9Y4P1 whole entry, looked up): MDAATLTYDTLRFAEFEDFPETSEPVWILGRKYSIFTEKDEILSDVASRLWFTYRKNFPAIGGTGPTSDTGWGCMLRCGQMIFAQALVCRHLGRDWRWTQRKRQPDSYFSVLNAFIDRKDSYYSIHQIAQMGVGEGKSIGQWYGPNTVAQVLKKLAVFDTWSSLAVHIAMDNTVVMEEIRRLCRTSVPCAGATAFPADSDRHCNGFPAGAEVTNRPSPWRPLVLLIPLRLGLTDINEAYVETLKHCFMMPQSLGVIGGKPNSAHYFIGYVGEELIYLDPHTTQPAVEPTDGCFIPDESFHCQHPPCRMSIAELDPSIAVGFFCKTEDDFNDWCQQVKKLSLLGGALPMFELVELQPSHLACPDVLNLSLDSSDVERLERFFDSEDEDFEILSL
tim10-1 inh = growth inhibitors of tim10-1 mutant yeast; inhibition, % at 20 µM; 330,000 compounds, 2.2% hits; S. cerevisiae tim10-1 ts strain growth, BacTiter-Glo, 24 h;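 active means inhibition of at least 40%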;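 further: mutant grown at 25 °C; 0% = DMSO wells with yeast and 100% = wells holding no yeast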
tim23-1 inh = growth inhibitors of tim23-1 mutant yeast | S. cerevisiae tim23-1 growth, BacTiter-Glo luminescence, 24 h | inhibition, % at 20 µM | 330,000 compounds, 1.3% hits | AID 463212;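 active means growth inhibition of the mutant yeast at or above 50%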;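 further: temperature-sensitive mutant grown at 25 °C; plate controls were DMSO-treated mutant yeast for no effect and medium wells lacking yeast for full effect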
TIM10 inh = inhibits growth of TIM10 yeast strain | AID 463195 | S. cerevisiae TIM10 strain growth, BacTiter-Glo luminescence, 24 h | 330,000 compounds, 1.4% hits | inhibition, % at 10 µM;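 active means inhibition of 40% or more at the single tested concentration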;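 further: wild-type TIM10 isogenic control strain grown at permissive 25 °C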
tim10-1 confirm = confirmation of tim10-1 mutant yeast growth inhibitors | shares compounds with tim10-1 inh | S. cerevisiae tim10-1 ts strain growth, BacTiter-Glo, 24 h | inhibition, % at 20 µM | 7,400 compounds, 56% hits;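 active means inhibition of yeast growth at or above a set limit in either of two repeat tests at 20 µM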;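 further: tim10-1 mutant grown at permissive 25 °C to find synthetic lethal compounds; 0% = DMSO yeast wells and 100% = medium wells without yeast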
tim10 confirm = TIM10 yeast growth inhibition, confirmed; shares compounds with TIM10 inh; S. cerevisiae tim10 strain growth, BacTiter-Glo luminescence, 24 h; inhibition, % at 10 µM; 4,600 compounds, 63% hits; AID 463215;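 active means inhibition of yeast growth at or above a set limit in either of two replicates at 10 µM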;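 further: this counterscreen used the strain with wild-type TIM10; 0% = yeast with DMSO and 100% = medium wells lacking yeast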
tim23-1 confirm = tim23-1 yeast growth inhibition, confirmed; shares compounds with tim23-1 inh; S. cerevisiae tim23-1 growth, BacTiter-Glo luminescence, 24 h; inhibition, % at 20 µM; 4,400 compounds, 83% hits; AID 463218;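 active means inhibition above about 39% in either of two replicate wells at 20 µM, limit read from the data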;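 further: temperature-sensitive tim23-1 mutant grown at 25 °C; 0% = DMSO wells with yeast and 100% = medium wells without yeast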
The depositor's hits bear a star; ? = inconclusive; nt = no result shown. Rows were chosen to be rich in hits. Some 4.7% of all compounds tested hit in one or more screens of this group.

SMILES	PfHsp90 set2	SKKanGAS inh	ATG4B inh	tim10-1 inh	tim23-1 inh	TIM10 inh	tim10-1 confirm	tim10 confirm	tim23-1 confirm
CCN(CC)C(=O)Oc1ccc(Cl)c2cccnc12	-6.8	-13.0	-1.7	-0.7	-1.8	-14.4	nt	nt	nt
Cc1ccc(NC(=O)c2cc(-c3cccs3)nc3ccccc23)nc1	-16.6	0.1	6.5	3.3	22.2	16.4	nt	nt	nt
Clc1ccc(CSc2nccn2Cc2ccccc2)cc1	nt	?	6.0	47.9*	50.5*	60.1*	43.9*	44.2*	53.6*
O=C(NCCc1ccccc1)C(c1cccs1)N(C(=O)CCl)c1ccc(Cl)cc1 (stereo not given)	-21.8	-6.6	15.1	54.6*	52.8*	55.8*	53.8*	-23.3	58.3*
Cc1oc(-c2ccccc2F)nc1CS(=O)(=O)CC(=O)N1CCN(Cc2ccccc2)CC1	0.6	0.9	-8.3	-2.5	-4.3	-2.0	nt	nt	nt
O=C(NNC(=S)NC(=O)c1ccccc1)c1cccnc1	-8.8	27.0	-0.3	21.9	2.2	0.2	nt	nt	nt
O=C(Nc1scc(-c2ccccc2)c1C(=O)O)c1ccccc1Cl	34.0	24.1	39.1	7.5	17.3	-12.8	nt	nt	nt
Cc1ccsc1/C=N/Nc1nc(=O)[nH]nc1C	?	26.8	5.6	51.8*	50.2*	42.7*	49.8*	48.3*	56.1*
Cc1occc1C(=O)Nc1nnc(C(F)(F)F)s1	1.1	-0.1	0.8	8.6	15.5	0.9	nt	nt	nt
N#C/C(=C\c1ccccc1Br)C(=O)NC1CC1	-55.7	4.0	-5.4	54.1*	83.7*	66.7*	60.5*	83.4*	81.8*
Cn1nnnc1SCC(=O)N1CCc2ccccc2C1	-21.6	nt	4.7	12.4	-5.0	10.3	nt	nt	nt
COc1ccccc1/C=N\NC(=O)c1c(C)nc2ccc(Cl)cn12	18.1	-2.6	-4.8	8.1	13.7	4.4	nt	nt	nt
CC(=O)OCC1=C(C(=O)O)N2C(=O)[C@@H](NC(=O)CSc3ccncc3)[C@H]2SC1	20.0	nt	-6.9	0.2	4.4	-0.6	nt	nt	nt
O=C(CNC1CCCCC1)Nc1cccc([N+](=O)[O-])c1	0.9	-3.4	-3.5	-3.7	3.2	0.3	nt	nt	nt
O=C(Oc1ccc(Br)cc1C(=O)/C=C/c1ccccc1F)c1ccco1	-141.1	11.8	2.0	41.4*	60.3*	70.5*	39.9*	62.3*	42.8*
Cc1cccc(C(=O)O/N=C(\N)c2ccc(Cl)cc2)c1	0.4	-2.7	-1.1	37.2	33.6	34.7	nt	nt	nt
O=C(Nc1ccc2oc(-c3ccncc3)nc2c1)c1ccccc1F	10.0	-9.0	-9.4	15.6	-4.4	36.0	nt	nt	nt
C/C(CC(=O)Nc1cc(C)ccn1)=N\NC(=O)COc1cccc(C)c1	nt	0.6	nt	nt	nt	nt	nt	nt	nt
CCCCOc1cccc(/C=C(\C#N)C(=O)NC2CC2)c1	-4.7	4.4	-7.5	87.7*	89.2*	35.5	83.0*	nt	84.8*
Cc1cccc(-n2c(-c3csc4ccccc34)n[nH]c2=S)c1	-19.5	2.1	19.1	45.1*	50.6*	37.7	29.6	nt	42.9*
COc1ccc(/C(N)=N/OC(=O)CCC2CCCC2)cc1	6.8	5.2	-1.5	60.3*	65.1*	53.8*	56.2*	53.2*	66.8*
Cc1c(/C=C/C(=O)c2ccc(Cl)s2)cnn1C	nt	1.9	-11.9	44.6*	57.9*	48.5*	35.8*	36.6*	46.7*
Cc1c(N2C(=O)/C(=C/C3CC=CCC3)SC2=S)c(=O)n(-c2ccccc2)n1C (stereo not given)	nt	0.3	7.0	47.6*	51.3*	39.5	34.6*	nt	47.0*
COCCN(C(=O)CCl)C(C(=O)NC1CCCCC1)c1ccccc1C (stereo not given)	-1.4	1.4	2.0	55.1*	50.4*	46.9*	44.1*	5.0	53.2*
Cc1ccccc1CS(=O)(=O)c1snnc1C	nt	0.4	3.7	-0.7	-6.7	-13.7	nt	nt	nt
SMILES	PfHsp90 set2	SKKanGAS inh	ATG4B inh	tim10-1 inh	tim23-1 inh	TIM10 inh	tim10-1 confirm	tim10 confirm	tim23-1 confirm
COc1ccc(NC(=O)Nc2nnc(CC(=O)Nc3ccccc3)s2)cc1	10.4	-17.4	-3.9	-5.9	-11.1	-9.7	nt	nt	nt
COc1cc2c(cc1OC)/C(=C/C(=O)N1CCOCC1)NC(C)(C)C2	nt	0.5	-7.0	-6.6	-12.0	-8.2	nt	nt	nt
O[C@@H]1[C@@H](O)C=C2CCN3Cc4cc5c(cc4[C@H]1C23)OCO5 (stereo not given in full)	17.5	nt	1.9	87.7*	75.8*	90.3*	83.7*	89.3*	77.3*
COc1ccc(/C=N/Nc2nc3ccccc3[nH]2)cc1OC	-0.9	3.5	-20.0	10.3	-19.5	-19.2	nt	nt	nt
Cc1ccc(/C=N/NC(=O)CSc2nc3ccccc3s2)o1	8.1	-1.7	4.1	12.0	15.8	21.1	nt	nt	nt
Cc1noc(C)c1C(=O)Nc1nc2ccc(Cl)cc2s1	29.1	0.7	1.0	50.0*	62.4*	32.5	31.9*	nt	47.3*
FC(F)(F)c1cccc(-n2cc(-c3ccccc3)[nH]c2=S)c1	14.5	-8.7	20.2	47.5*	55.8*	35.3	35.5*	nt	50.4*
C=CCOc1ccc(C(c2c(C)n(C)n(-c3ccccc3)c2=O)c2c(C)n(C)n(-c3ccccc3)c2=O)cc1	-1.5	5.5	0.1	19.5	16.9	-1.7	nt	nt	nt
CCOC(=O)Cc1csc(NC(=S)NC(=O)c2ccc(C)cc2)n1	15.2	-12.3	4.2	16.7	-5.9	23.8	nt	nt	nt
COc1cccc(NC(=O)Nc2ccc(C(C)(C)C)cc2)c1	-14.1	-7.6	-0.1	57.1*	58.0*	49.0*	45.6*	60.0*	74.7*
FC(F)(F)c1ccccc1/C=N/n1c(C2CCCCC2)n[nH]c1=S	-196.4	56.0*	27.4	48.4*	50.8*	32.9	33.0*	nt	51.1*
CC(C)CC(=O)Nc1cccc2c1C(=O)N(c1ccccc1)C2=O	5.0	-5.4	-2.0	29.2	42.8	16.2	nt	nt	nt
N/C(=N\OC(=O)c1ccco1)c1cccc(Br)c1	-6.7	-1.4	-3.5	55.6*	64.2*	60.9*	55.5*	54.2*	45.0*
Cc1ccc(Nc2nc3ccc(Cl)cc3n3cnnc23)cc1F	16.3	1.7	2.9	62.7*	50.6*	12.6	19.8	nt	19.7
COCCCNC(=S)NNC(=O)c1cc(-c2ccncc2)nc2ccccc12	8.8	14.0	-4.5	19.3	12.7	16.9	nt	nt	nt
